Inconclusive results are not listed. Activity calls are given as the source filed them. Rule for the calls, unless noted: active = hit-call score of the fitted dose curve at least 0.9, where 1 is the maximum; inactive = score below 0.9.
Key:
[1] = BSK_3C_SRB: Viability Assessment in the BioMAP Diversity Plus: 3C Assay (AID 2283023); conditions: primary human endothelial cells (HUVEC);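 note: fitted both ways against DMSO so a hit may be signal rise or drop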
Procedure, shortened: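 Primary human umbilical vein endothelial cells in the 3C system were read 24 h after compound dosing. Total protein was stained with 0.1% sulforhodamine B after 10% TCA fixation and read at 560 nm, with bidirectional fitting against DMSO as baseline.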

[2] = read-out: Matrix Metallopeptidase 1 (MMP1), MMP1 (gene 4312); test: BSK_BE3C_MMP1: BioMAP Diversity Plus: BE3C Assay for Matrix Metallopeptidase 1 (MMP1) Biomarker Activity (AID 2283024); conditions: primary human bronchial epithelial cells; actives raise or lower the signal
Procedure, shortened: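 Human bronchial epithelial cells (BE3C system) exposed to compound for 24 h; MMP1 then quantified by ELISA. Activity was fitted in both directions relative to DMSO.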

[3] = BSK_3C_Vis: BioMAP Diversity Plus: 3C Assay for Morphology Visualization (AID 2283025); conditions: primary human endothelial cells (HUVEC);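 note: fitted both ways so gain or loss versus DMSO counts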;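 for AC50: light microscopy image of cell morphology used as background control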
Procedure, shortened: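 Chemicals were added to primary human umbilical vein endothelium, cells were incubated 24 h, and morphology was then visualized by light microscopy. Gain or loss of signal was fitted bidirectionally relative to DMSO.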

[4] = read-out: Pselectin, SELP (gene 6403); test: BSK_4H_Pselectin: BioMAP Diversity Plus: 4H Assay for Pselectin Biomarker Activity (AID 2283026); conditions: primary human endothelial cells (HUVEC); actives raise or lower the signal
Procedure, shortened: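 ELISA read-out of P-selectin on human umbilical vein endothelium after 24 h of dosing. Values derive from bidirectional fitting relative to DMSO. Parallel SRB protein staining flagged overt cytotoxicity.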

[5] = BSK_4H_SRB: Viability Assessment in the BioMAP Diversity Plus: 4H Assay (AID 2283027); conditions: primary human endothelial cells (HUVEC);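 note: cells exposed to compound for 24 h before staining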;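 for AC50: curves fitted both ways versus DMSO so AC50 may be loss or gain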
Procedure, shortened: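 Human umbilical vein endothelial cells were dosed with chemical and, after 24 h, fixed with 10% TCA, stained with 0.1% sulforhodamine B, and read at 560 nm to give total protein as a cytotoxicity measure. Bidirectional fitting relative to DMSO control.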

[6] = BSK_BE3C_SRB: Viability Assessment in the BioMAP Diversity Plus: BE3C Assay (AID 2283028); conditions: primary human bronchial epithelial cells;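 for AC50: fitted both ways so AC50 may mark signal gain or loss versus DMSO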
Procedure, shortened: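 Human primary bronchial epithelial cells were exposed to test chemicals for 24 h. Total protein in parallel cultures was then measured by staining with 0.1% sulforhodamine B after 10% TCA fixation, with absorbance read at 560 nm. Activity was fitted bidirectionally against DMSO.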

[7] = read-out: Thrombomodulin, THBD (gene 7056); test: BSK_3C_Thrombomodulin: BioMAP Diversity Plus: 3C Assay for Thrombomodulin Biomarker Activity (AID 2283029); conditions: primary human endothelial cells (HUVEC); actives raise or lower the signal
Procedure, shortened: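 Read-out is ELISA of thrombomodulin on human umbilical vein endothelium 24 h after chemical dosing. Gain or loss of signal is scored relative to DMSO. Overt cytotoxicity is checked in parallel cultures by sulforhodamine B staining.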

[8] = read-out: Urokinase-type plasminogen activator receptor (uPAR), PLAUR (gene 5329); test: BSK_4H_uPAR: BioMAP Diversity Plus: 4H Assay for Urokinase-type plasminogen activator receptor (uPAR) Biomarker Activity (AID 2283030); conditions: primary human endothelial cells (HUVEC); actives raise or lower the signal
Procedure, shortened: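 Primary human umbilical vein endothelial cells were exposed to chemical for 24 h before cell-surface uPAR was quantified by ELISA. Activity was fitted bidirectionally against the DMSO negative control baseline.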

[9] = read-out: Vascular endothelial growth factor receptor 2 (Homo sapiens) (UniProt P35968); test: BSK_4H_VEGFRII: BioMAP Diversity Plus: 4H Assay for Vascular endothelial growth factor receptor 2 (VEGFR2) Biomarker Activity (AID 2283031); conditions: primary human endothelial cells (HUVEC); actives raise or lower the signal
Procedure, shortened: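 Primary human umbilical vein endothelial cells in the BioMAP 4H system were dosed with test chemical, and 24 h later VEGFRII was measured by ELISA. Activity was fitted bidirectionally against DMSO as negative control and baseline.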

[10] = target: human Vitamin D Receptor (VDR), VDR (gene 7421) (UniProt P11473); test: ATG_VDR_TRANS: Attagene TRANS-FACTORIAL HepG2 Assay for human Vitamin D Receptor (VDR) (AID 2283022; active = hit-call score of the fitted dose curve at least 0.9, where 1 is the maximum)
Procedure, shortened: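 HepG2 cells were transiently transfected with multiple GAL4-UAS reporter units, so signal reflects exogenous chimeric receptor-Gal4 activity. After 24 h compound exposure, reporter mRNA was measured by RT-PCR, fluorescent labelling and capillary electrophoresis, fitted for gain of signal versus DMSO.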

Sequence of human Vitamin D Receptor (VDR), VDR (gene 7421) (P11473 whole entry, looked up, the tested form may be a part): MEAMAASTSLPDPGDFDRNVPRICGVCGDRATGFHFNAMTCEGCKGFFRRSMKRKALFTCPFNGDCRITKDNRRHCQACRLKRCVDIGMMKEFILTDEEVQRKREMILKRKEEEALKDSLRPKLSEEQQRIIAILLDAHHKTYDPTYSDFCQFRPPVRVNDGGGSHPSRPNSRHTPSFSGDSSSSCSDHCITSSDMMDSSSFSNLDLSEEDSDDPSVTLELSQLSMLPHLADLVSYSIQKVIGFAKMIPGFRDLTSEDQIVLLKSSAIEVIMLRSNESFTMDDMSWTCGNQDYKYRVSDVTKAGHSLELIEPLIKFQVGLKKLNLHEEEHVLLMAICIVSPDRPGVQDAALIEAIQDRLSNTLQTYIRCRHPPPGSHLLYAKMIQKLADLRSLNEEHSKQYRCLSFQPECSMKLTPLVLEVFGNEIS

CCCCCCCCCC=O
outcome [1]: inactive | outcome [2]: inactive | outcome [3]: inactive | outcome [4]: inactive | outcome [5]: inactive | outcome [6]: inactive | outcome [7]: inactive | outcome [8]: inactive | outcome [9]: inactive

Cc1ccc(Nc2ccc(O)c3c2C(=O)c2ccccc2C3=O)cc1
outcome [10]: inactive | outcome [1]: inactive | outcome [2]: inactive | outcome [3]: inactive | outcome [4]: inactive | outcome [5]: inactive | outcome [6]: inactive | outcome [7]: inactive | outcome [8]: inactive | outcome [9]: inactive

CCn1c2ccccc2c2cc(N)ccc21
outcome [1]: inactive | outcome [2]: inactive | AC50 [3]: 8.8 µM (active) | AC50 [4]: 1.23 µM (active) | outcome [5]: inactive | outcome [6]: inactive | outcome [7]: inactive | AC50 [8]: 0.152 µM (active) | outcome [9]: inactive

CN(CCOc1ccc(CC2SC(=O)NC2=O)cc1)c1ccccn1 (stereo unspecified)
outcome [1]: inactive | outcome [2]: inactive | outcome [3]: inactive | AC50 [4]: 1.12 µM (active) | outcome [5]: inactive | outcome [6]: inactive | outcome [7]: inactive | AC50 [8]: 11.6 µM (active) | outcome [9]: inactive

CNC[C@H](O)c1cccc(O)c1
outcome [10]: inactive | outcome [1]: inactive | outcome [2]: inactive | outcome [3]: inactive | outcome [4]: inactive | outcome [5]: inactive | outcome [6]: inactive | outcome [7]: inactive | outcome [8]: inactive | outcome [9]: inactive

CC[Si](OC(C)=O)(OC(C)=O)OC(C)=O
outcome [10]: inactive | outcome [1]: inactive | outcome [2]: inactive | outcome [4]: inactive | outcome [5]: inactive | outcome [6]: inactive | outcome [7]: inactive | outcome [8]: inactive | outcome [9]: inactive

Cc1ccc(O)c(C(C)(C)C)c1
AC50 [1]: 25 µM (active) | AC50 [2]: 28.3 µM (active) | AC50 [3]: 13.4 µM (active) | AC50 [4]: 34.3 µM (active) | AC50 [5]: 33.5 µM (active) | AC50 [6]: 31.9 µM (active) | AC50 [7]: 30.8 µM (active) | AC50 [8]: 28.2 µM (active) | outcome [9]: inactive

O=C(O)c1cn(-c2ccc(F)cc2)c2cc(N3CCNCC3)c(F)cc2c1=O
outcome [1]: inactive | outcome [2]: inactive | outcome [3]: inactive | outcome [4]: inactive | outcome [5]: inactive | outcome [6]: inactive | outcome [7]: inactive | outcome [8]: inactive | outcome [9]: inactive

CC1CCC(C(C)CS)CC1S (stereo unspecified)
outcome [10]: inactive | AC50 [1]: 20 µM (active) | AC50 [2]: 36.6 µM (active) | AC50 [3]: 37.1 µM (active) | AC50 [4]: 23.9 µM (active) | AC50 [5]: 30.9 µM (active) | AC50 [6]: 29.9 µM (active) | outcome [7]: inactive | AC50 [8]: 36.4 µM (active) | outcome [9]: inactive

O=C(O)c1cn(C2CC2)c2cc(N3CCNCC3)c(F)cc2c1=O
outcome [1]: inactive | outcome [2]: inactive | outcome [3]: inactive | outcome [4]: inactive | outcome [5]: inactive | outcome [6]: inactive | outcome [7]: inactive | outcome [8]: inactive | outcome [9]: inactive

O=[N+]([O-])c1cc(C(F)(F)F)ccc1Cl
outcome [1]: inactive | outcome [2]: inactive | outcome [3]: inactive | outcome [4]: inactive | outcome [5]: inactive | outcome [6]: inactive | outcome [7]: inactive | outcome [8]: inactive | outcome [9]: inactive

CC(=O)Nc1ccccc1O
outcome [10]: inactive | outcome [1]: inactive | outcome [2]: inactive | outcome [3]: inactive | outcome [4]: inactive | outcome [5]: inactive | outcome [6]: inactive | outcome [7]: inactive | outcome [8]: inactive | outcome [9]: inactive

CCc1c(C)cc(N)c(CC)c1N
outcome [1]: inactive | outcome [2]: inactive | outcome [3]: inactive | outcome [4]: inactive | outcome [5]: inactive | outcome [6]: inactive | outcome [7]: inactive | outcome [8]: inactive | outcome [9]: inactive

Reference: PubChem BioAssay (EPA / NIEHS)
